SARS PLP yeast = blocks SARS-CoV papain-like protease in a yeast assay; 330,000 compounds, 0.19% hits; Potency, µM (top dose mostly 32.9 µM), for the others: at the top dose activity, positive = growth rescue, usual class: activators; S. cerevisiae expressing SARS-CoV PLpro, growth rescue; calls by dose curve; further: potency means the concentration at half of the fitted maximal effect; 0% is about no effect; nearly all actives have a fitted effect of over 55% in size
AMA1 RON2 block = AMA1-RON2 (P. falciparum) interaction inhibition; AlphaScreen AMA1-biotinylated RON2 peptide binding; Potency, µM (titrated, usually from 58.2 µM), for inactives: at the highest dose activity change, negative = inhibition, most hits filed as inhibitors; 360,000 compounds, 0.2% hits;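 further: potency means the concentration at half of the fitted maximal effect; 0% = vehicle wells and -100% = peptide control; nearly all actives have a fitted effect of over 45% in size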
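AMA1 (3D7) with his tag at 25 nM final met compounds first, then biotinylated RON2 peptide at 25 nM; detection used donor plus acceptor beads, 10 µg/mL apiece, read by AlphaScreen after 30 min at room temperature.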
Pf growth 48h = inhibits P. falciparum growth in the first generation, 48 h | P. falciparum luciferase growth in erythrocytes, 48 h | Potency, µM (top dose mostly 28.7 µM), for inactives: at the top dose activity change, negative = inhibition, hits mostly inhibitors | 310,000 compounds, 5.9% hits; further: potency means the concentration at half of the fitted maximal effect; on the % scale 0 is the no-effect control and ±100 the full control effect
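First compound was added to culture medium, then infected red cells at 0.1% parasitemia and 2% hematocrit (final). After incubation at 37 C under 5% CO2, luciferase detection reagent was dispensed and light output recorded.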
CHX counter = counter-screen hit for Shiga toxin inhibitors, cycloheximide | cell reporter, cycloheximide protein synthesis inhibition counterscreen | max response, % | 300,000 compounds, 12% hits; in the data active means max response mostly above about 13%, no sharp cut-off; inactive means mostly below about 14%; further: read at 38.3 µM for the half of the compounds with a filed dose; 0% is about no effect
Shiga toxin inh = inhibitors of Shiga toxin in Vero cells; inhibition, % at 38.7 µM; 290,000 compounds, 9.2% hits; AID 2315; Vero cells, Shiga toxin protein synthesis inhibition reporter; in the data active means inhibition mostly above about 28%, no sharp cut-off; inactive means mostly below about 43%; further: 0% is about no effect
Pf growth 96h = P. falciparum growth inhibition at 96 hour, primary screen for plastid delayed-death inhibitors; Potency, µM (top dose mostly 28.7 µM), inactives show at the highest dose activity change, negative = inhibition, actives largely listed as inhibitors; AID 504834; P. falciparum luciferase reporter growth, 96 h; 320,000 compounds, 6.9% hits; further: potency means the concentration at half of the fitted maximal effect; on the % scale 0 is the no-effect control and ±100 the full control effect
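Compounds incubated with erythrocytes infected by luciferase-expressing P. falciparum (2% hematocrit, 0.05% parasitemia final) for 96 hours, 37 C in 5% CO2. Growth inhibition scored as decreased luciferase luminescence.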
* = called active by the depositor; i = inactive; ? = inconclusive; / = not tested or not shown; + = active, no number; ! = not active in a repeat; [ ] = dose if it differs, or a comment. The list is not random: actives were taken first. Their share in the collection is about 19%. Unless noted, the call rests on the fitted dose curve; in most records, active means well fitted curve in the direction sought with a large enough effect; inconclusive means small, poorly fitted or top-dose-only effect, or another doubt; inactive means no such curve, though single readings can be large; an effect the other way counts as inactive or inconclusive.

SMILES	SARS PLP yeast	AMA1 RON2 block	Pf growth 48h	CHX counter	Shiga toxin inh	Pf growth 96h
CNCCc1c(C)n[nH]c1C	-1%	8%	0%	-1	-13	12µM*
COc1cccc(CCNC(=O)CC2C(=O)NCCN2CC(C)(C)C)c1 (stereo not drawn)	1%	-5%	13%	-4	-3	15µM*
COc1ccc(-c2nn(CCC#N)cc2C(=O)NCc2ccccc2)cc1OC	0%	-5%	232%	-3	-4	12µM*
CC1(C)NC(=O)N(CCOCCSc2ccccc2)C1=O	1%	-1%	34%	-2	28	9.3µM*
Cc1ccc(O)c(-c2cc(C(F)(F)C(F)F)[nH]n2)c1	-12%	19%	9.3µM*	19*	47	9.3µM*
O=C(NNC1=C(C(=O)C(F)(F)F)CCC1)c1cccnc1	2%	112%	9%	38*	50	18%
O=C(Nc1ccncc1)c1cccc(S(=O)(=O)N2CCc3ccccc32)c1	3%	-15%	10µM*	/	/	?
COc1ccc(/C=N/Nc2cc(C)nc(N)n2)cc1	-11%	9%	9.3µM*	32*	67*	-2%
Cc1cc(Cl)ccc1NC(=S)N(CCCN1CCOCC1)Cc1cccs1	8%	-23%	?	-3	-5	12µM*
CCOC(=O)/C(=N/Nc1ccccc1OC)N1CCCc2ccccc21	-1%	-16%	?	-1	6	?
COc1cc2c(cc1OC)CN(CCC(=O)c1ccc(Br)cc1)CC2	-23%	-24%	-7%	6	-16	2%
CCCc1nnc(NC(=O)CCC(=O)N2CCN(CCOc3ccc(C)cc3)CC2)s1	2%	6%	10µM*	1	-20	?
Cc1ccc(-c2nnc(N3CCCCC3)c3ccccc23)cc1	-1%	-4%	?	-2	18	-25%
CCc1ccc(-c2cc(C(=O)N/N=C/c3c[nH]c4ccccc34)[nH]n2)cc1	-6%	30%	28%	35*	106*	13%
COc1ccccc1-c1cc(C(F)(F)F)nc(S(=O)(=O)CCCC(=O)NC(C)C)n1	2%	7%	-8%	-3	-11	13%
O=C1C2C(c3cccc(/C=C/c4ccccc4)c3)CC=CC2C(c2ccc(C(F)(F)F)cc2)N1Cc1ccccc1 (stereo not drawn)	1%	18%	12µM*	17	54*!	9.3µM*
COC(=O)C1=C(C)Nc2c(c(=O)n(C)c(=O)n2C)C1c1cccs1 (stereo not drawn)	0%	9%	-6%	-6	-9	/
CC(C)c1ccc(/C=N/NC(=O)c2ccccc2Cl)cc1	-6%	-3%	25%	46*	107*	?
O=C(NC1CCCC1)c1cc(-c2cccs2)on1	-5%	1%	260%	57*	182*	51%
O=C(O)/C=C/C(=O)Nc1ccc(OC(F)(F)F)cc1	-2%	1%	5%	8	5	42%
CC(C)C(=O)N1CCN(c2ccccc2NC(=O)c2ccc3c(c2)OCCO3)CC1	/	25%	/	/	/	/
N#CC12CCCCC1CC1CCCCC1(C#N)N2Cc1ccccn1 (stereo not drawn)	5%	7%	?	5	21	9.3µM*
CCOC(=O)N1CCC(NC(=O)CSc2cc(=O)n(C)c3ccccc23)CC1	4%	-5%	-6%	-4	-29	13µM*
CC(CCc1ccccc1)N1CCN(Cc2ccccc2)CC1 (stereo not drawn)	-3%	-4%[11.6 µM]	26%	-6	-3	12µM*
COc1ccccc1-c1cc(C(=O)NCc2ccccc2)no1	-1%	-2%	5%	10	19	75%
SMILES	SARS PLP yeast	AMA1 RON2 block	Pf growth 48h	CHX counter	Shiga toxin inh	Pf growth 96h
CC1=C/C(=C\C=C(C#N)C#N)N(C)c2ccccc21	0%	-17%	18%	-2	-11	4%
COC(=O)c1c(C)n(-c2ccc(C)cc2)c2ccc(O)cc12	-2%	-9%	/	-6	-16	4.1µM*
O=C(Nc1ccc(NC(=O)C2CC2)nc1)c1ccccn1	3%	73%	96%	18*	62*	48%
O=C(Nc1ccc([N+](=O)[O-])cc1)C(Cc1ccccc1)N1C(=O)c2cccc3cccc(c23)C1=O (stereo not drawn)	2%	1%	5.2µM*	-2	2	?
CCOc1ccc2ccccc2c1CNc1nnnn1CC	0%	0%	-21%	-2	-11	?
CN(Cc1ccccc1)C(=O)C(C(=O)c1ccc(F)cc1)n1cc(Cl)ccc1=O (stereo not drawn)	-1%	-2%	226%	41*	48*	?
COC(=O)c1ccc(COc2ccc3c4c(c(=O)oc3c2)CCC4)o1	-4%	-12%	32%	5	-2	2%
CN(CCCN1CCOCC1)C(=O)c1cc(COc2ccc(F)cc2F)on1	0%	25%	-14%	8	16	?
Cc1cc(C)c(NC(=S)N(CCCN2CCN(C)CC2)Cc2cccs2)c(C)c1	-2%	-2%	-30%	1	-15	10µM*
Cc1ccc(Cn2ccc(NC(=O)c3cc(-c4ccccc4)on3)n2)cc1	4%	4%	9.3µM*	-2	31	i
O=C(NC(=S)NCc1ccco1)c1ccccc1	0%	2%	4%	-2	-4	26%
CCOc1cc(S(=O)(=O)N(CC)CC)c(OCC)cc1-n1cnnn1	5%	16%	1%	-3	-13	-2%
O=C(CN1C(=O)NC2(CCCC2)C1=O)NCCc1ccccc1	0%	-1%	/	/	/	/
CNS(=O)(=O)c1cccc(C(=O)OCC(=O)c2cc(C)n(-c3ccc4c(c3)OCO4)c2C)c1	1%	-11%	/	36*	28	5.2µM*
COc1ccc(CN2CC(=O)N(c3cc(Cl)ccc3C)C2=S)cc1OC	-3%	-13%	7.4µM*	-3	-12	0%
O=C(Nc1cccc(S(=O)(=O)N2CCOCC2)c1)c1cc2c(s1)CCC2	-1%	-1%	-12%	-2	-12	/
Cc1cc(N/N=C2/CCCc3ccccc32)nc2ccccc12	-10%	6%	?	54*	57*	?
COCCCn1c(N)c(C(=O)OCCOC)c2nc3ccccc3nc21	6%	5%	-17%	2	9	?
CCc1ccc(-c2csc3ncn(Cc4ccc(C(=O)O)cc4)c(=O)c23)cc1	0%	-6%	-13%	-1	-23	48%[5.75 µM]
CCOc1ccc(OCc2ccc(C(=O)N3CCc4ccccc4C3)o2)cc1	-11%	-10%	6%	18	29	0%
O=C(Nc1ccccc1N1CCCC1)c1cc(=O)[nH]c2ccccc12	0%	-15%	-6%	/	/	-4%
COCCNC(=O)C1(C)CCCN(Cc2ccc(-n3ccnc3)cc2)C1 (stereo not drawn)	/	-5%	/	/	/	/
Cc1ccccc1C(=O)NCC(=O)OCCOc1ccc(C(C)C)c(C)c1	-29%	-10%	9%	/	/	2%
O=C(O)COc1ccccc1C(Nc1cccnc1)c1cc(Cl)c2cccnc2c1O (stereo not drawn)	?	-87%	14%	-3	18	1%

Compound activity (PubChem BioAssay)
